Measurements taken from the supplement of paper PMC10849652.
Of roughly 8,800 targets only a part is listed; those with a hit were picked by preference. About 0.5% of all pairs of compound and target were hits.

How the values were obtained:
Assay in all cases: log2 fold change, soluble protein after heating vs DMSO (PISA); higher = thermal stabilisation; K562 lysate, 10 uM; active = over 0.2 and 3.5 SD of the protein, either way, in both replicates (recomputed)
alvocidib = compound: CN1CC[C@H](c2c(O)cc(O)c3c(=O)cc(-c4ccccc4Cl)oc23)[C@H](O)C1 [alvocidib]
Summary of the method: (§1)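 Log-two fold change in thermal stability relative to solvent controls is reported from duplicates. For each sample, crude K562 extract from dounce-homogenised pellets in PBS pH 7.4 with 1 mM MgCl2, at 1 mg/mL protein, was treated with 10 μM compound for 30 min. Aliquots heated for 3 min across 48°C-58°C were pooled, brought to 0.5% NP-40 at 4°C and cleared at 21,000xg for 90 min. The supernatant was quantified by TMTpro 16plex LC-MS/MS with channel sums equalised.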

Tubastatin A = compound: CN1CCc2c(c3ccccc3n2Cc2ccc(C(=O)NO)cc2)C1 [Tubastatin A]
Summary of the method: as §1

[1] = compound: CNC(=O)C1=CC=CC=C1NC2=NC(=NC=C2Cl)NC3=C(C=C(C=C3)N4CCOCC4)OC
Summary of the method: as §1

defactinib = compound: CNC(=O)c1ccc(Nc2ncc(C(F)(F)F)c(NCc3nccnc3N(C)S(C)(=O)=O)n2)cc1 [defactinib]
Summary of the method: as §1

[2] = compound: CNc1nc(-c2ccc3c(N)n[nH]c3c2)cc(N2C[C@@H](C(=O)NC3CCCCC3)CC[C@H]2C)n1
Summary of the method: as §1

encorafenib = compound: COC(=O)N[C@@H](C)CNc1nccc(-c2cn(C(C)C)nc2-c2cc(Cl)cc(NS(C)(=O)=O)c2F)n1 [encorafenib]
Summary of the method: as §1

[3] = compound: COC(=O)[C@H](CCSC)NC(=O)C1=C(C=C(C=C1)NC[C@H](CS)N)C2=CC=CC=C2
Summary of the method: as §1

alisertib = compound: COc1cc(Nc2ncc3c(n2)-c2ccc(Cl)cc2C(c2c(F)cccc2OC)=NC3)ccc1C(=O)O [alisertib]
Summary of the method: as §1

[4] = compound: COc1cc2nc(-c3cc(F)ccc3O)nc(N[C@@H]3CNC[C@H]3C(C)(C)O)c2cc1OC
Summary of the method: as §1

gefitinib = compound: COc1cc2ncnc(Nc3ccc(F)c(Cl)c3)c2cc1OCCCN1CCOCC1 [gefitinib]
Summary of the method: as §1

lapatinib = compound: CS(=O)(=O)CCNCc1ccc(-c2ccc3ncnc(Nc4ccc(OCc5cccc(F)c5)c(Cl)c4)c3c2)o1 [lapatinib]
Summary of the method: as §1

pictilisib = compound: CS(=O)(=O)N1CCN(Cc2cc3nc(-c4cccc5[nH]ncc45)nc(N4CCOCC4)c3s2)CC1 [pictilisib]
Summary of the method: as §1

crizotinib = compound: C[C@@H](Oc1cc(-c2cnn(C3CCNCC3)c2)cnc1N)c1c(Cl)ccc(F)c1Cl [crizotinib]
Summary of the method: as §1

[5] = compound: C[C@H](C1=CC=C(C=C1)C(=O)NC2=C3C=CNC3=NC=C2)N
Summary of the method: as §1

duvelisib = compound: C[C@H](Nc1ncnc2nc[nH]c12)c1cc2cccc(Cl)c2c(=O)n1-c1ccccc1 [duvelisib]
Summary of the method: as §1

gandotinib = compound: Cc1cc(Nc2cc(CN3CCOCC3)c3nc(C)c(Cc4ccc(Cl)cc4F)n3n2)n[nH]1 [gandotinib]
Summary of the method: as §1

tozasertib = compound: Cc1cc(Nc2cc(N3CCN(C)CC3)nc(Sc3ccc(NC(=O)C4CC4)cc3)n2)n[nH]1 [tozasertib]
Summary of the method: as §1

doramapimod = compound: Cc1ccc(-n2nc(C(C)(C)C)cc2NC(=O)Nc2ccc(OCCN3CCOCC3)c3ccccc23)cc1 [doramapimod]
Summary of the method: as §1

bafetinib = compound: Cc1ccc(NC(=O)c2ccc(CN3CC[C@H](N(C)C)C3)c(C(F)(F)F)c2)cc1Nc1nccc(-c2cncnc2)n1 [bafetinib]
Summary of the method: as §1

[6] = compound: Cc1cccc(CC(=O)N2CCc3c2ccc(-c2cn(C)c4ncnc(N)c24)c3F)n1
Summary of the method: as §1

Measured: log2 fold change

FXR2 (UniProt P51116)
Sequence of UniProt P51116 (P51116 whole entry, looked up): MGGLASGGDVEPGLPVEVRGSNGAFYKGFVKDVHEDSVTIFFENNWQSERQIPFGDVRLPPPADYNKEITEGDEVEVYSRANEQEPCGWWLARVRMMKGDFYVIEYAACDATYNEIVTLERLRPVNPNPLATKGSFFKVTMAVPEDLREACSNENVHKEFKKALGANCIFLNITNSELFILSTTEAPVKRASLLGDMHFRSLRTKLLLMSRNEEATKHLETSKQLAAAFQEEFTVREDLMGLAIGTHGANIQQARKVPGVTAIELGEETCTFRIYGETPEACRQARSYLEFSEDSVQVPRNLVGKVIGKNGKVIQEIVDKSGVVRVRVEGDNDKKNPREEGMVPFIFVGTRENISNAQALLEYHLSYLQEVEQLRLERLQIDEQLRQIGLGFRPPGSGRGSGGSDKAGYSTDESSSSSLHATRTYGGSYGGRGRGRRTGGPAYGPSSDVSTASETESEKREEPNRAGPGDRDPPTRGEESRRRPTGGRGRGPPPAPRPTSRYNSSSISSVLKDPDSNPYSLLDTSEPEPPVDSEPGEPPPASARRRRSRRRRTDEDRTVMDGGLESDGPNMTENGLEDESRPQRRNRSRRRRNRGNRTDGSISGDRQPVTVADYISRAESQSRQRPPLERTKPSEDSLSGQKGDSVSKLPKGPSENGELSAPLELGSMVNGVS
inactive: alvocidib 0 | Tubastatin A -0.159 | [1] -0.083 | defactinib -0.117 | [2] -0.018 | encorafenib 0.06 | [3] 0.064 | alisertib 0.017 | [4] 0.013 | gefitinib 0.012 | lapatinib -0.002 | pictilisib -0.055 | crizotinib -0.017 | [5] -0.022 | duvelisib -0.016 | gandotinib -0.074 | tozasertib 0.009 | doramapimod 0.037 | bafetinib 0.002 | [6] 0.027

FAM83D (UniProt Q9H4H8)
Sequence of UniProt Q9H4H8 (Q9H4H8 whole entry, looked up): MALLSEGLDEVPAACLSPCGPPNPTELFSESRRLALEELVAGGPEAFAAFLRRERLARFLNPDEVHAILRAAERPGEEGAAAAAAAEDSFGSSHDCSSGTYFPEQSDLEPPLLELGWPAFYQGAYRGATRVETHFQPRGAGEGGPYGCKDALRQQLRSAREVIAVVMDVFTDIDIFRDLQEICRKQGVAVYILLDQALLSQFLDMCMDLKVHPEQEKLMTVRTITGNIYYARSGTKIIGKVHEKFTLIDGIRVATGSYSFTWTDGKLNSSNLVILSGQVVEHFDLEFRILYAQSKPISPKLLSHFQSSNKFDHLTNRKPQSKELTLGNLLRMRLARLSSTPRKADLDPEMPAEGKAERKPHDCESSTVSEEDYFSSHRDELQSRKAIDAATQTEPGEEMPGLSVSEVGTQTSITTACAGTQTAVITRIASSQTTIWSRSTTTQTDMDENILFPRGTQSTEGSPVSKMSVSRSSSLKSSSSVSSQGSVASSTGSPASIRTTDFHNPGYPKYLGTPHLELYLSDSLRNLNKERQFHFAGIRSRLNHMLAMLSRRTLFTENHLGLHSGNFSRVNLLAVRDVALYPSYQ
inactive: alvocidib -0.009 | Tubastatin A -0.044 | [1] 0.005 | defactinib -0.007 | [2] 0.022 | encorafenib 0.026 | [3] 0.017 | alisertib 0.015 | [4] 0.062 | gefitinib 0.009 | lapatinib -0.01 | pictilisib -0.024 | crizotinib -0.026 | [5] -0.021 | duvelisib -0.002 | gandotinib -0.018 | tozasertib -0.038 | doramapimod 0.009 | bafetinib -0.116 | [6] 0.031

DTYMK (UniProt P23919)
active: [3] 0.283
inactive: alvocidib 0.037 | Tubastatin A -0.095 | [1] 0.01 | defactinib -0.006 | [2] 0.04 | encorafenib -0.061 | alisertib 0.009 | [4] -0.007 | gefitinib -0.011 | lapatinib 0.026 | pictilisib -0.003 | crizotinib -0.042 | [5] 0.055 | duvelisib 0.023 | gandotinib -0.135 | tozasertib 0.01 | doramapimod 0.045 | bafetinib 0.007 | [6] -0.029

ETFRF1 (UniProt Q6IPR1)
Sequence of UniProt Q6IPR1 (Q6IPR1 whole entry, looked up): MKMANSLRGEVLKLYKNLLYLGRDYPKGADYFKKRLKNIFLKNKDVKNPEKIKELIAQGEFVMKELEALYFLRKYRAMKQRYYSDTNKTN
inactive: alvocidib 0.025 | Tubastatin A 0.032 | [1] -0.006 | defactinib -0.071 | [2] 0.021 | alisertib 0.003 | [4] -0.042 | gefitinib -0.009 | lapatinib 0.021 | pictilisib -0.01 | crizotinib -0.004 | [5] 0.112 | duvelisib -0.004 | gandotinib -0.087 | doramapimod -0.057 | bafetinib -0.039 | [6] -0.039

FTSJ3 (UniProt Q8IY81)
inactive: alvocidib 0.031 | Tubastatin A -0.073 | [1] -0.018 | defactinib 0.026 | [2] 0.007 | encorafenib -0.028 | [3] 0.031 | alisertib 0.005 | [4] -0.036 | gefitinib 0.004 | lapatinib 0.013 | pictilisib 0.023 | crizotinib -0.037 | [5] -0.031 | duvelisib -0.01 | gandotinib -0.019 | tozasertib -0.019 | doramapimod -0.025 | bafetinib 0.013 | [6] 0.031

FANCD2 isoform 1 (UniProt Q9BXW9)
Sequence of UniProt Q9BXW9 (Q9BXW9 whole entry, looked up): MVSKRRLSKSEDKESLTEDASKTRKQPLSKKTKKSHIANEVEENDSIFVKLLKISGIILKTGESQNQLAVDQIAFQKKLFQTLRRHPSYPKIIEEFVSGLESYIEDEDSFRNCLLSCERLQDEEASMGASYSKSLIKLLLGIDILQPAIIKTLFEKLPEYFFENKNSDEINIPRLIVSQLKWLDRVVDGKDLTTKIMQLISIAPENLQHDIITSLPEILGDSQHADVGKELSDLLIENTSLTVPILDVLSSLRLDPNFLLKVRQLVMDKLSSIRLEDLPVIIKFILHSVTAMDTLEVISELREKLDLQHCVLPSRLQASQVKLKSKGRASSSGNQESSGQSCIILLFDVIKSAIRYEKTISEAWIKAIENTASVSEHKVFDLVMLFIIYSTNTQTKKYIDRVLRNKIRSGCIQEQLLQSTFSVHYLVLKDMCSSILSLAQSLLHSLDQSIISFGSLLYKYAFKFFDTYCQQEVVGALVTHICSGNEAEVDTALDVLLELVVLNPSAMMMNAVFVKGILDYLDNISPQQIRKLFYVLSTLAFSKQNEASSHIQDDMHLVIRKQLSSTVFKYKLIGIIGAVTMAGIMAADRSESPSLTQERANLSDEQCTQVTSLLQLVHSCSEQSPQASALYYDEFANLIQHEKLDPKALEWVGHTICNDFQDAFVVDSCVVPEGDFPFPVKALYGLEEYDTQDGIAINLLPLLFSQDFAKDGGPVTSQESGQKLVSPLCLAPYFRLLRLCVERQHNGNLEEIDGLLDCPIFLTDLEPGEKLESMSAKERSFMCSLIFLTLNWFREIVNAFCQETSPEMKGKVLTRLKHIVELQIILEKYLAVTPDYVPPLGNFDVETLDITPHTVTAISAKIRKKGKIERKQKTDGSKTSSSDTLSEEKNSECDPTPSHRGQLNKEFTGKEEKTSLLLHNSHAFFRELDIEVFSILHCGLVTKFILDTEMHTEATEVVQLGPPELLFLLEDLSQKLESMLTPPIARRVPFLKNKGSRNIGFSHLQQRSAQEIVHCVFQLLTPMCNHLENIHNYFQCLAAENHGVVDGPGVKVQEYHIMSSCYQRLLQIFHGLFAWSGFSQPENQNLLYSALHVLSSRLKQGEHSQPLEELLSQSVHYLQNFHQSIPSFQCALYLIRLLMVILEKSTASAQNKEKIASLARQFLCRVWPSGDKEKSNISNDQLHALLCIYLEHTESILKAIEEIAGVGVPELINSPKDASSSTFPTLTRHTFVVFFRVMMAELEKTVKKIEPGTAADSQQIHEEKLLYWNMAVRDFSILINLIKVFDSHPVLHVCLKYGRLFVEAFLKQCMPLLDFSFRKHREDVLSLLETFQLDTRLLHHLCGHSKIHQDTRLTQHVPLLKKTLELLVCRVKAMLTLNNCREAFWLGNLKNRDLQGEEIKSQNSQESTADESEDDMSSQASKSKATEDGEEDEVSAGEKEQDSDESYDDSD
active: [6] 0.279
inactive: alvocidib 0 | Tubastatin A -0.082 | [1] -0.001 | defactinib -0.044 | [2] 0.147 | encorafenib -0.059 | [3] 0.096 | alisertib 0.001 | [4] 0.023 | gefitinib 0.009 | lapatinib -0.092 | pictilisib -0.037 | crizotinib -0.221 | [5] -0.086 | duvelisib -0.032 | gandotinib 0.132 | tozasertib -0.069 | doramapimod -0.023 | bafetinib -0.079

EPB41, A0A2R8Y6D0
inactive: alvocidib -0.015 | Tubastatin A -0.033 | [1] 0.114 | defactinib 0.098 | [2] -0.178 | encorafenib 0.029 | [3] 0.052 | alisertib 0.165 | [4] -0.014 | gefitinib 0.407 | lapatinib 0.008 | pictilisib -0.14 | crizotinib -0.085 | [5] -0.037 | duvelisib -0.086 | gandotinib 0.031 | tozasertib 0.068 | doramapimod -0.051 | bafetinib -0.031 | [6] -0.003

GABPB1 isoform 3 (UniProt Q06547)
Sequence of UniProt Q06547 (Q06547 whole entry, looked up): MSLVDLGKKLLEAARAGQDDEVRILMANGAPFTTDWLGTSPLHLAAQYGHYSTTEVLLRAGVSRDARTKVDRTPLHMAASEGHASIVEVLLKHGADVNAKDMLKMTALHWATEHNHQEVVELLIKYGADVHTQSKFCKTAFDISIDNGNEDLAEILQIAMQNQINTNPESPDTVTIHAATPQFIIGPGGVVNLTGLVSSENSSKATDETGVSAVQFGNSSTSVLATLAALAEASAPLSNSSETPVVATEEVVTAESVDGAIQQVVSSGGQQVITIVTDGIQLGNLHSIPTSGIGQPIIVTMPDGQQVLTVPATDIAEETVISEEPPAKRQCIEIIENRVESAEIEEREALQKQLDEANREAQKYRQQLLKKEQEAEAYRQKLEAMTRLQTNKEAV
active: Tubastatin A -0.299
inactive: alvocidib -0.013 | [1] -0.055 | defactinib -0.025 | [2] -0.039 | encorafenib -0.006 | [3] 0.099 | [4] 0.016 | lapatinib -0.057 | pictilisib -0.086 | crizotinib 0.001 | [5] -0.007 | duvelisib 0.068 | gandotinib 0 | tozasertib -0.001 | doramapimod -0.029 | bafetinib -0.149 | [6] 0.043

EAPP (UniProt Q56P03)
Sequence of UniProt Q56P03 (Q56P03 whole entry, looked up): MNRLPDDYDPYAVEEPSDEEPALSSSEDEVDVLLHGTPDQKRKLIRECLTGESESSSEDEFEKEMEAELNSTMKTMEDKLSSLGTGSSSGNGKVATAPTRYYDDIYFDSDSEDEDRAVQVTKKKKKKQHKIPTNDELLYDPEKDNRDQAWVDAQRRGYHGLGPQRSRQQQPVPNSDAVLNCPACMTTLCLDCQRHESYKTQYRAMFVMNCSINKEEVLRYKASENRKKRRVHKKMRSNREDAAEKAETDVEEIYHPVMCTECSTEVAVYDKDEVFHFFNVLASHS
inactive: alvocidib 0.048 | Tubastatin A -0.025 | [1] 0.078 | defactinib -0.017 | [2] 0.107 | encorafenib -0.014 | [3] -0.053 | alisertib -0.042 | [4] 0.017 | gefitinib -0.03 | lapatinib -0.033 | pictilisib 0.058 | crizotinib 0 | [5] 0.03 | duvelisib 0.03 | gandotinib -0.157 | tozasertib -0.09 | doramapimod -0.058 | bafetinib 0.109 | [6] 0.128

FAM53B (UniProt Q14153)
Sequence of UniProt Q14153 (Q14153 whole entry, looked up): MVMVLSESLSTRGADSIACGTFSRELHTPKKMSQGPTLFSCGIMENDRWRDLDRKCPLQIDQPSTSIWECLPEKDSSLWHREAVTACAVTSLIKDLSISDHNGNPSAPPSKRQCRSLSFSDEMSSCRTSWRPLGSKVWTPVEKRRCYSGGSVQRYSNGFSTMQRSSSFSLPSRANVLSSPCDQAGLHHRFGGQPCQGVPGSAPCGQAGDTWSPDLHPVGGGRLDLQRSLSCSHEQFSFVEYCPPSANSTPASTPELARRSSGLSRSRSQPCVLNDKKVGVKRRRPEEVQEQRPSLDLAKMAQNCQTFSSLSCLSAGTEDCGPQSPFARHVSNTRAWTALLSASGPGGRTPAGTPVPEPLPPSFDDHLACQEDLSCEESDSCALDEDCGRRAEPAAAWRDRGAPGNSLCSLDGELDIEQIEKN
active: Tubastatin A 0.473
inactive: alvocidib -0.125 | [1] 0.098 | defactinib 0.025 | [2] -0.064 | encorafenib 0.019 | [3] -0.1 | alisertib -0.04 | gefitinib -0.075 | pictilisib 0.02 | crizotinib -0.03 | [5] -0.032 | duvelisib 0.079 | gandotinib 0.037 | tozasertib 0.024 | doramapimod 0.169 | bafetinib -0.023 | [6] 0.083

EXOC3 (UniProt O60645)
inactive: alvocidib 0.011 | Tubastatin A -0.063 | [1] 0.009 | defactinib 0.031 | [2] -0.037 | encorafenib 0.001 | [3] 0.07 | alisertib 0.032 | [4] -0.023 | gefitinib -0.001 | lapatinib -0.037 | pictilisib -0.033 | crizotinib -0.133 | [5] 0.016 | duvelisib -0.039 | gandotinib -0.098 | tozasertib 0.019 | doramapimod 0.041 | bafetinib -0.094 | [6] 0.019

DYNC1I2 isoform 2 (UniProt Q13409)
inactive: alvocidib 0.065 | Tubastatin A 0.002 | [1] -0.02 | defactinib 0.001 | [2] -0.039 | encorafenib 0.011 | [3] 0.056 | [4] 0.096 | lapatinib 0.029 | pictilisib 0.078 | crizotinib -0.031 | [5] 0.096 | duvelisib 0.015 | gandotinib -0.132 | tozasertib 0.001 | doramapimod -0.011 | bafetinib -0.041 | [6] -0.012

ELAVL4 (UniProt P26378)
Sequence of UniProt P26378 (P26378 whole entry, looked up): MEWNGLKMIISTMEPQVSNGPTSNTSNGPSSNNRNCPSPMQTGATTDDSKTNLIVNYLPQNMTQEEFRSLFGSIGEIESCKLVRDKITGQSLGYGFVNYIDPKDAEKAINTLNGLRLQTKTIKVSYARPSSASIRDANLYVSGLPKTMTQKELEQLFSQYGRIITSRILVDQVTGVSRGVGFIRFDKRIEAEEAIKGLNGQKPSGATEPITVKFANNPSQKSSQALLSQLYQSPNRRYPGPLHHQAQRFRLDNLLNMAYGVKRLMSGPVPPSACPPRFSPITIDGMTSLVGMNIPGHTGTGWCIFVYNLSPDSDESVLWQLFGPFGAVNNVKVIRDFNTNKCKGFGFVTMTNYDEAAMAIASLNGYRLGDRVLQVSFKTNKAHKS
inactive: alvocidib 0.019 | Tubastatin A -0.125 | [1] 0.036 | defactinib -0.007 | [2] -0.003 | encorafenib 0.003 | [3] 0.211 | alisertib 0.136 | [4] -0.031 | gefitinib 0.056 | lapatinib -0.017 | crizotinib -0.065 | [5] -0.064 | duvelisib 0.03 | gandotinib -0.034 | tozasertib 0.05 | doramapimod 0.035 | [6] -0.061

FYN (UniProt P06241)
Sequence of UniProt P06241 (P06241 whole entry, looked up): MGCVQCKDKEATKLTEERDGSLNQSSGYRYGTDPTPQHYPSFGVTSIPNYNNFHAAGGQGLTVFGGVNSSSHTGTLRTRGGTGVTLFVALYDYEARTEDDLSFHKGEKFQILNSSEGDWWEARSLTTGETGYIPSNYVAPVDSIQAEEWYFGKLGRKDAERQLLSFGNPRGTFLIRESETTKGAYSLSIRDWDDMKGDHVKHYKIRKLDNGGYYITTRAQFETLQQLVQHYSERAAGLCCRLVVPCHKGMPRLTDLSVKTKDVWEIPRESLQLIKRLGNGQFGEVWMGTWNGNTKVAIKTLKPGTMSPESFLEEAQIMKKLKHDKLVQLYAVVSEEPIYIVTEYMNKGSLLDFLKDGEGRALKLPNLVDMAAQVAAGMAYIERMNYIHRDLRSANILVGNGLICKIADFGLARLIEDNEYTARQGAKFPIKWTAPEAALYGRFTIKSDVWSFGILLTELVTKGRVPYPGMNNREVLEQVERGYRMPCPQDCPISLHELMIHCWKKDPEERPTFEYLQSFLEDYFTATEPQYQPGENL
active: gandotinib 0.422
inactive: alvocidib -0.078 | Tubastatin A 0.03 | [1] -0.009 | defactinib 0.038 | [2] -0.069 | encorafenib 0.092 | [3] -0.121 | [4] 0.005 | lapatinib 0.007 | pictilisib -0.201 | crizotinib 0.12 | [5] -0.092 | duvelisib -0.019 | tozasertib 0.054 | doramapimod -0.04 | bafetinib 0.198 | [6] -0.057

ESYT2 (UniProt H7BXI1)
inactive: alvocidib 0.02 | Tubastatin A 0.038 | [1] -0.02 | defactinib 0.001 | [2] -0.072 | encorafenib 0.053 | [3] -0.1 | alisertib -0.003 | [4] 0.029 | gefitinib -0.006 | lapatinib -0.008 | pictilisib 0.01 | crizotinib -0.039 | [5] 0.089 | duvelisib 0.018 | gandotinib -0.073 | tozasertib 0.063 | doramapimod 0.018 | bafetinib -0.115 | [6] 0.002
